HPGD inh = HPGD (human) dehydrogenase inhibition; purified HPGD, NADH fluorescence kinetic, PGE2 substrate; Potency, µM, inactives show at the top dose activity change, negative = inhibition, actives largely listed as inhibitors; 150,000 compounds, 4.3% hits; note: potency is the fitted concentration of half-maximal effect
Target sequence (P15428 whole entry, looked up): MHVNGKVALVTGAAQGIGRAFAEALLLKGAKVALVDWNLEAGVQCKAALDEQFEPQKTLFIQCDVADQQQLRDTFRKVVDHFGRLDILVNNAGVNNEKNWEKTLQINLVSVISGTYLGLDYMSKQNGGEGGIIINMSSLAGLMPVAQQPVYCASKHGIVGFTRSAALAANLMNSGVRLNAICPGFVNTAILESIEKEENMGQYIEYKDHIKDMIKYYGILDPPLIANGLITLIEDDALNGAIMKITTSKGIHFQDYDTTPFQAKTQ
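20 nM HPGD preincubated 15 min at room temperature with compound in 50 mM Tris-HCl pH 8, 0.01% Tween 20. Started with 1 mM NAD+ and 30 uM prostaglandin E2; NADH fluorescence (360/450 nm) read 5 times over 30-s intervals, last minus first.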
PNC inhibitor = inhibitors of perinucleolar compartment assembly; PC3M PTB-GFP, PNC prevalence imaging, 16 h; hits give low values; activity change (PNC), negative = inhibition, % at 10 µM; 140,000 compounds, 3.1% hits;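 active = readout at or below -70, meaning at least 70% loss of cells showing the perinucleolar compartment, a nuclear body marking cancer cells; inconclusive = readout between -30 and a set limit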;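 note: plate controls were DMSO wells for no effect and camptothecin positive control wells for full effect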
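PC3M cells stably expressing PTB-GFP, 750–1000 cells/well, treated 16 h at 37 °C with compound (23 nl of library stock), in duplicate. After paraformaldehyde fixation and Hoechst stain, imaged at 20x; PNC prevalence scored by image analysis.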
IMPase cell inh = IMPase inhibition in cells; inhibition (IP1 accumulation), % at 46.1 µM; CHO-M1 cells, IP1 accumulation, HTRF TR-FRET ratio; AID 901; 120,000 tested, under 10 active; active = well fitted curve in the direction sought with a large enough effect in the signal ratio, not every such curve was filed as active; inconclusive = small, poorly fitted or top-dose-only effect, or a change in a side signal; inactive = no such curve, though single readings can be large or run the other way; the % refers to the signal ratio;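 note: cells stimulated with carbachol in lithium chloride buffer; plate controls were DMSO basal wells for no effect and reference inhibitor wells for full effect; higher means more IMPase inhibition seen as more IP1 and lower FRET ratio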
Target sequence (P97697 whole entry, looked up): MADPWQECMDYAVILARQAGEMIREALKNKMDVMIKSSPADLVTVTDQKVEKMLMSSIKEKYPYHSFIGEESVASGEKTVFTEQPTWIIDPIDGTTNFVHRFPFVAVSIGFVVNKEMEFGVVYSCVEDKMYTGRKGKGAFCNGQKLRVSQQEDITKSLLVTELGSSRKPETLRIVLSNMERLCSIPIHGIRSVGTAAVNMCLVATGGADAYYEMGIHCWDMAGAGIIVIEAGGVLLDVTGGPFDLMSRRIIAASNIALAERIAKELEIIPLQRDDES
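In this qHTS, compounds (final up to 46 uM) act on CHO-M1 cells that are then activated through the M1 receptor with carbachol, in pH 7.4 buffer containing 50 mM LiCl, for 30 min. IP1 accumulation is quantified by the IP-One immunoassay.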
ALDH1A1 block = ALDH1A1 (human) enzyme inhibition | P00352 | Purified ALDH1A1, NADH fluorescence, propionaldehyde substrate | Potency, µM (highest dose often 75.3 µM), for inactives: top-dose activity, negative = inhibition, hits mostly inhibitors | 220,000 compounds, 7.3% hits;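 note: potency is the fitted concentration of half-maximal effect; plate controls were no enzyme wells and a reference inhibitor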
IMPase Li inh = cell-permeable IMPase inhibitors with lithium potentiation; CHO-M1 cells, IP1 TR-FRET (IP-One), carbachol + lithium; Potency, µM (series often up to 59.4 µM), inactives show top-dose activity, negative = IMPase inhibition, most hits filed as inhibitors; 210,000 compounds, 0.35% hits; AID 1457; active = well fitted inhibition curve with a large enough effect; inconclusive = small, poorly fitted or top-dose-only effect; inactive = no such curve, though single readings can be large or run the other way;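 note: IP1 builds up when IMPase is blocked and the TR-FRET signal falls; potency is the fitted concentration of half-maximal effect; plate controls were basal vehicle for no effect and high inhibitor control for full effect; nearly all actives have a fitted effect of over 50% in size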
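Test compounds were applied to CHO-M1 cells previously cultured for 16–30 h at 2000 per well. A small lithium amount accompanied them; after 30 min at 37C, IP1 was quantified by TR-FRET.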
An asterisk follows results filed as active; ? = inconclusive; nt = no result shown; [ ] = remark or other dose. An excerpt weighted towards active compounds, which were near 11% of everything screened. Unless noted, calls come from the whole dose curve; as a rule, active = well fitted inhibition curve with a large enough effect (not every such curve was filed as active); inconclusive = small, poorly fitted or top-dose-only effect, or another doubt; inactive = no such curve, though single readings can be large or run the other way. Unless noted, % is set by controls: 0 for no effect and ±100 for the full control effect.

SMILES | HPGD inh | PNC inhibitor | IMPase cell inh | ALDH1A1 block | IMPase Li inh
Cc1noc(NS(=O)(=O)c2ccc(NC(=O)CSc3nc4ccccc4[nH]3)cc2)c1C | -19% | 63 | 3 | ? | 25%[38.3 µM]
O=C(OCc1cc2ccccc2[nH]c1=O)c1ccco1 | -21% | ? | -4 | ? | 27%[38.3 µM]
CC(C)n1c(N2CCN(CC(=O)NCc3cccs3)CC2)nc2ccccc21 | -11% | 15 | -3 | 10µM* | 19%[38.3 µM]
Cc1cc(O)c(/C=N/Nc2ccccc2Cl)c(=O)o1 | -20% | 19 | 19 | 10µM* | 38%[38.3 µM]
O=C(c1ccccc1)c1coc2c1C(=O)c1ccccc1C2=O | nt | nt | nt | 20µM* | 17%
COCCNC(=O)COC(=O)C1=Cc2ccccc2OC1 | nt | nt | nt | ? | 11%
CN(Cc1nc(-c2cccnc2)no1)S(=O)(=O)c1ccc(Br)cc1 | ? | -21 | 2 | 4% | 22%[38.3 µM]
CCC(C)NC(=O)C1c2cc(OC)c(OC)cc2C(=O)N(C)C1c1ccc(OC)cc1 (configuration not stated) | -11% | -100* | -7 | 2% | 0%
COC(=O)c1ccc(C(NC(=O)OCc2ccccc2)/C(=C/[C@@H](C)C(=O)NCc2nc3ccccc3s2)c2cccnc2)cc1 (some centres not stated) | -9% | nt | nt | -7% | 5%
CC(CC(=O)O)(CC(=O)O)C(=O)O | -1% | nt | nt | 3%[13.5 µM] | 10%
CCc1ccc(/C=N\NC(=O)c2ccc(Br)o2)s1 | -24% | -3 | nt | -4% | 0%
CC(NC(=O)Nc1ccccc1)C(c1cccs1)N1CCOCC1 (configuration not stated) | -2% | -122* | 13 | 5% | 8%
COc1ccc(OCc2ccc(C(=O)N3CCOCC3)cc2)cc1 | 7.9µM* | 5 | 8 | -6% | -6%
COc1ccc(C(=O)NCc2cn3c(C)csc3n2)cc1OC | -10% | -100* | 1 | 11% | -4%
Cc1cccc(OCCOc2ccccc2C=C(C#N)C#N)c1 | -5% | 32 | nt | 7.1µM* | 7%
COC(=O)c1ccc(C(NC(=O)OCc2ccccc2)/C(C)=C/[C@@H](C)C(=O)Nc2ccc(OC)cc2)cc1 (some centres not stated) | -15% | nt | nt | ? | -2%
O=C(/C=C/c1ccccc1Cl)NCc1cccs1 | 14µM* | 29 | nt | ? | 8%
COCCn1c(=O)c(-c2cccs2)nc2cnc(OCc3ccccc3)nc21 | ? | nt | nt | ? | -4%
Cc1c(Cl)cccc1NC(=O)Cn1nc(C(F)(F)F)c2c1CCC2 | nt | nt | 4 | nt | nt
CN(C)c1ccc(/C=N/N=C/c2ccccc2O)cc1 | -7% | ? | -3 | 13µM* | ?
COc1ccc(NC(=O)C2CCN(C(=O)c3cccs3)CC2)c(OC)c1 | 1% | -8 | -5 | 2% | -26%[38.3 µM]
Cc1ccc(-n2c(C)cc(/C=c3/sc4nc5ccccc5n4c3=O)c2C)cc1 | -15% | 26 | -1 | ? | 17%[38.3 µM]
COc1ccc(-n2c(C)nc3cc(C(=O)NCCN4CCOCC4)ccc32)cc1 | -5% | ? | -6 | 8% | 14%[38.3 µM]
Cc1ccc(-n2cc(C(=O)c3cc(Cl)ccc3O)cc(C#N)c2=O)cc1 | -23% | -17 | nt | 5% | 10%
CCOc1ccc(NC(=O)c2cc3c(=O)n(C)c4ccccc4c3n2C)cc1 | ? | -25 | 2 | ? | 7.9µM*
SMILES | HPGD inh | PNC inhibitor | IMPase cell inh | ALDH1A1 block | IMPase Li inh
O=C1N=C(N2CCN(c3ccccc3)CC2)S/C1=C\c1cn[nH]c1-c1ccccc1 | ? | ? | nt | 5% | 13%
Cc1cc(C)c(C#N)c(SCC(=O)C(C)(C)C)n1 | 32µM* | 55 | 6 | ? | -5%[38.3 µM]
O=C(CSCC(=O)N1CCN(c2ccccc2)CC1)Nc1nc(-c2ccc(Cl)s2)cs1 | -18% | -108* | 11 | ? | 35%[38.3 µM]
Cc1cc(C)cc(N(C(C)C(=O)NCc2ccc3c(c2)OCO3)S(C)(=O)=O)c1 (configuration not stated) | nt | nt | nt | 10% | 1%
COc1ccccc1NC(=O)Nc1nc(C(C)(C)C)cs1 | nt | nt | nt | 0% | -24%
Nc1ccc(O)c(C(=O)O)c1 | 11µM* | nt | 20[20.6 µM] | ? | 0%
Cc1nnc(NC(=O)c2sc3ccccc3c2Cl)s1 | -16% | -13 | -7 | -6% | -4%[38.3 µM]
COC(=O)NC(c1ccccc1)c1c[nH]c2ccccc12 (configuration not stated) | -5% | nt | nt | 6% | 2%
Cn1nnnc1SCC(=O)Nc1ccccc1-c1ccccc1 | -3% | -29 | 11 | 13µM* | 24%[38.3 µM]

Screens deposited in PubChem BioAssay by National Center for Advancing Translational Sciences (NCATS).
